Rows were chosen to be rich in hits. Some 5.3% of all compounds tested hit in one or more screens of this group.
PNC inhibitor = High Content Assay for Compounds that inhibit the Assembly of the Perinucleolar Compartment; 140,000 compounds, 3.1% hits; activity change (PNC), negative = inhibition, % at 10 µM; PC3M PTB-GFP, PNC prevalence imaging, 16 h; hits give low values; AID 2417, 2010;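 active = readout at or below -70, meaning at least 70% loss of cells showing the perinucleolar compartment, a nuclear body marking cancer cells; inconclusive = readout between -30 and a set limit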;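 note: plate controls were DMSO wells for no effect and camptothecin positive control wells for full effect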
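Compounds are pinned in duplicate onto adhered PC3M cells stably expressing GFP-tagged PTB and incubated 16 h at 37 C. Cells are then fixed, nuclei stained with Hoechst, and PNC-positive cells counted.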
ALOX12 inhib = qHTS Assay for Inhibitors of 12-hLO (12-human lipoxygenase). purified 12-hLO, xylenol orange hydroperoxide absorbance. 150,000 compounds, 0.12% hits. Potency, µM (series often up to 57.1 µM), without a hit: at the top dose activity change, negative = inhibition, hits mostly inhibitors. Polyunsaturated fatty acid lipoxygenase ALOX12 (Homo sapiens), P18054; note: potency is the fitted concentration of half-maximal effect; nearly all actives have a fitted effect of over 55% in size
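150 nM 12hLO, 25 mM Hepes pH 7.0 + 0.01% Triton X-100; cpd preinc 15 min RT; 40 uM arachidonic acid, 30 min RT; Fe-XO 30 min; A573/A405 ratio as read-out.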
IMPase Li cell = qHTS Assay for Identifying the Cell-Membrane Permeable IMPase Inhibitors: Potentiation with Lithium. CHO-M1 cells, IP1 TR-FRET (IP-One), carbachol + lithium. Potency, µM (highest dose often 59.4 µM), for inactives: at the highest dose activity, negative = IMPase inhibition, hits mostly inhibitors. 210,000 compounds, 0.35% hits. AID 1457, 2008;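 note: IP1 builds up when IMPase is blocked and the TR-FRET signal falls; potency is the fitted concentration of half-maximal effect; plate controls were basal vehicle for no effect and high inhibitor control for full effect; nearly all actives have a fitted effect of over 50% in size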
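CHO cells stably expressing M1 receptor (2000/well, cultured 16–30 h) treated 30 min at 37C with compound plus low lithium. Cytosolic IP1 by TR-FRET (665/620 ratio and 620 channel) after 10 min lysis; AC50 by Hill fit.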
15-hLO-2 inh = qHTS Assay for Inhibitors of 15-hLO-2 (15-human lipoxygenase 2) | Polyunsaturated fatty acid lipoxygenase ALOX15B (Homo sapiens), O15296 | AID 881, 2007 | 110,000 compounds, 0.56% hits | Potency, µM (top dose mostly 57.1 µM), for the others: at the top dose activity change, negative = inhibition, usual class: inhibitors | purified 15hLO-2, xylenol orange hydroperoxide absorbance; note: potency is the fitted concentration of half-maximal effect; nearly all actives have a fitted effect of over 60% in size
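Enzyme 50 nM, AA 45 uM, 25 mM Hepes pH 7.5 + 0.01% Triton X-100; cpd preinc 15 min RT, rxn 90 min RT; stop/detect with 200 uM XO + 300 uM Fe(II) in 50 mM H2SO4, 30 min; A573/A405.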
IMPase cell inh = qHTS Assay for Identifying the Cell-Membrane Permeable IMPase Inhibitors; Inositol monophosphatase 1 (Rattus norvegicus), P97697; CHO-M1 cells, IP1 accumulation, HTRF TR-FRET ratio; inhibition (IP1 accumulation), % at 46.1 µM; 120,000 tested, under 10 active; AID 901, 2007; active = well fitted curve in the direction sought with a large enough effect in the signal ratio, not every such curve was filed as active; inconclusive = small, poorly fitted or top-dose-only effect, or a change in a side signal; inactive = no such curve, though single readings can be large or run the other way; the % refers to the signal ratio;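 note: cells stimulated with carbachol in lithium chloride buffer; plate controls were DMSO basal wells for no effect and reference inhibitor wells for full effect; higher means more IMPase inhibition seen as more IP1 and lower FRET ratio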
Target sequence (P97697 whole entry, looked up): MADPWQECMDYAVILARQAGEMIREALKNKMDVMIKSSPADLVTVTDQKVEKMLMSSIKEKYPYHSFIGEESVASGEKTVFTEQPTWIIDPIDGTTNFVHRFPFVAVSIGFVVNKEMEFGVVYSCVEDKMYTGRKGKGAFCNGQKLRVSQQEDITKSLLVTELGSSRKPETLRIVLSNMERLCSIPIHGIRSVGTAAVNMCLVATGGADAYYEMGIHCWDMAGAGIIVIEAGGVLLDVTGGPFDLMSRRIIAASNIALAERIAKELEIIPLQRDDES
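CHO-M1 cells (CHO stably expressing M1 receptor), compound up to 46 uM final, stimulated with carbachol (50 uM as added) in buffer with 50mM LiCl, pH 7.4, 30 min at 37C. Cytosolic IP1 read by TR-FRET; AC50 from Hill fits.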
HPGD inh = qHTS Assay for Inhibitors of HPGD (15-Hydroxyprostaglandin Dehydrogenase). 150,000 compounds, 4.3% hits. Potency, µM, for the others: top-dose activity change, negative = inhibition, actives largely listed as inhibitors. AID 894, 2007. purified HPGD, NADH fluorescence kinetic, PGE2 substrate; active = well fitted inhibition curve with a large enough effect, not every such curve was filed as active; inconclusive = small, poorly fitted or top-dose-only effect, or another doubt; inactive = no such curve, though single readings can be large or run the other way; note: potency is the fitted concentration of half-maximal effect
Target sequence (P15428 whole entry, looked up): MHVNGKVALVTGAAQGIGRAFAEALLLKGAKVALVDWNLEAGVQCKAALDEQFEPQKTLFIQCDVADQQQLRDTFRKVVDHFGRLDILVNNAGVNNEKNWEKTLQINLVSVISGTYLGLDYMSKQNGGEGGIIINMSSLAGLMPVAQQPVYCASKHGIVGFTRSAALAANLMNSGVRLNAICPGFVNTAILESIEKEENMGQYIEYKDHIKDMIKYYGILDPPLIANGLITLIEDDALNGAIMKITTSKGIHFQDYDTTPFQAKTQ
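20 nM HPGD preincubated 15 min at room temperature with compound in 50 mM Tris-HCl pH 8, 0.01% Tween 20. Started with 1 mM NAD+ and 30 uM prostaglandin E2; NADH fluorescence (360/450 nm) read 5 times over 30-s intervals, last minus first.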
An asterisk follows results filed as active; ? = inconclusive; . = not tested or not shown; [ ] = another dose, or the depositor's remark. Unless noted, calls come from the whole dose curve; as a rule, active = well fitted curve in the direction sought with a large enough effect; inconclusive = small, poorly fitted or top-dose-only effect, or another doubt; inactive = no such curve, though single readings can be large; an effect the other way counts as inactive or inconclusive. Unless noted, % is set by controls: 0 for no effect and ±100 for the full control effect.

SMILES	PNC inhibitor	ALOX12 inhib	IMPase Li cell	15-hLO-2 inh	IMPase cell inh	HPGD inh
O=C(N/N=C/c1cccnc1)C(O)(c1ccccc1)c1ccccc1	95	-6%	14%[38.3 µM]	-19%	5	-4%
COc1ccccc1/C=C/C(=O)OCc1nc2ccccc2c(=O)[nH]1	.	.	5%	.	.	.
Cc1ccc(-c2noc(-c3cc4ccccc4oc3=O)n2)cc1	?	4%	-20%[38.3 µM]	4%	3	?
Cc1[nH]c(=S)c(C#N)c(C)c1C(=O)Nc1ccccc1	18	-2%	3%[38.3 µM]	?	-14	22µM*
COc1ccc2cc(CN(CC3COCCO3)S(=O)(=O)c3ccc(Cl)cc3)c(=O)[nH]c2c1 (configuration not stated)	29	-3%	7.1µM*	-9%	8	26%
Cc1noc(C)c1-c1nc(N(C)C)c2ccccc2n1	.	.	-5%	-23%	.	.
S=c1[nH]nc(-c2ccccn2)n1/N=C/c1cccs1	-22	-2%	-5%	.	.	-19%
Cc1cccc(NC(=O)/C=C/c2cccs2)n1	12	-5%	-5%[38.3 µM]	8%	1	28µM*
CC1=C(C(=O)Nc2ccccc2)C2(CCCCC2)C(C#N)=C(S)N1	36	-23%	5%[38.3 µM]	?	-10	25µM*
O=C(O)CCCC(=O)Nc1ccc(Br)cc1	-100*	-1%	-9%[38.3 µM]	2%	9	-4%
N#CCCn1c(=O)c(-c2cc(F)cc(F)c2)nc2cnc(OCc3ccccc3)nc21	.	-4%	6%	-3%	.	?
CCOc1ccccc1NC(=O)CSc1nnc(-c2ccco2)n1Cc1ccco1	-23	-8%	18%[38.3 µM]	1%	4	-25%
COc1ccc(-c2cc(C(=O)Nc3sc4c(c3C#N)CCCC4)c3ccccc3n2)cc1	?	4%	-5%	.	.	?
COc1ccc(N2CSC3=C(C#N)C(c4cc(OC)c(OC)cc4OC)CC(=O)N3C2)c(OC)c1 (configuration not stated)	17	-14%	12%[38.3 µM]	?	-3	10µM*
O=C(/C=C/c1ccc(Cl)cc1)c1cccnc1	-1	-8%	3%[38.3 µM]	-14%	8	-13%
Cc1c(NC(=O)C(C)OC(=O)c2cc(Cl)nc(Cl)c2)c(=O)n(-c2ccccc2)n1C (configuration not stated)	-10	1%	0%	.	.	-6%
CCOc1cccc(CNc2ccc(O)cc2)c1OCc1ccccc1Cl	-5	?	13%	.	-1	-24%
COC(CN1C(=O)C(=O)/C(=C(/O)c2ccccc2)C1c1ccccn1)OC (configuration not stated)	.	.	0%	.	.	.
COc1cccc(/C=N/NC(=O)c2c(-c3ccccc3)noc2C)c1	20	5%	11%[38.3 µM]	-5%	10	-5%
c1ccc(-n2ncc3c(NCc4cccs4)ncnc32)cc1	8	-3%	15%[38.3 µM]	16%[2.29 µM]	8	5µM*
CCN(CC)C(=O)c1sc(NC(=O)c2ccc3c(c2)OCO3)c(C#N)c1C	?	2%	17%[38.3 µM]	-4%	-5	6.3µM*
Brc1ccc(-c2ccc(/C=N/Nc3nc4ccccc4[nH]3)o2)cc1	-25	5%	2%	.	-3	?
O=C(NCc1ccco1)c1cc2sccc2n1Cc1ccccc1	178	0%	15%	.	6	16µM*
COc1ccc(NC(=S)N2CCN(c3ccccn3)CC2)cc1OC	-115*	-3%	.	.	3	.
Cn1c(Cc2csc(N)n2)nnc1SCC(=O)NC1CCCCC1	?	-4%	6%[38.3 µM]	-7%	-8	-9%
SMILES	PNC inhibitor	ALOX12 inhib	IMPase Li cell	15-hLO-2 inh	IMPase cell inh	HPGD inh
COc1cc2c(=O)n(CCC(=O)NCC3CCCO3)c(=O)n(CC(=O)c3ccc(Cl)cc3)c2cc1OC (configuration not stated)	.	.	-3%	.	.	.
CCN(CC)S(=O)(=O)c1ccc(NS(=O)(=O)c2ccc(O)c([N+](=O)[O-])c2)cc1	-20	-5%	5%	.	.	35µM*
Cc1ccc(C)c(NC(=O)CSc2nnc([C@@H]3CCCN3C(=O)OC(C)(C)C)o2)c1	-119*	-4%	.	-7%	9	.
Cc1c(-c2cccs2)[n+](=O)c2c(n1[O-])CCCC2	-100*	0%	4%	.	5	-5%
COc1ccc(CC(=O)OCc2cc3cccc(C)c3[nH]c2=O)cc1	?	0%	?	-4%	0	?
Cc1ccc(/C=N/n2c(-c3ccco3)n[nH]c2=S)s1	-113*	0%	1%	.	-1	13µM*
Clc1ccccc1-c1nccc(NCc2ccccc2)n1	.	.	17%	2%	.	.
O=C(NP(=O)(N1CCCC1)N1CCCC1)C1=C(N2CCOCC2)/C(=C/c2cccc([N+](=O)[O-])c2)CC1	.	.	3%	.	.	.
O=C(NCCCn1ccnc1)C(Cc1ccccc1)N1C(=O)c2ccccc2C1=O (configuration not stated)	?	-1%	-9%[38.3 µM]	18%	3	?
COc1ccc(NC(=O)Cn2c(=O)n(-c3ccc(OC)cc3OC)c(=O)c3c(C)c(C)sc32)cc1	?	-4%	-3%	.	-4	-14%
Cc1onc(-c2ccccc2)c1C(=O)N/N=C/c1cccc(O)c1	?	-8%	-8%	.	.	28µM*
CC(C)OCCCNC(=O)c1sc(=S)n(C)c1N	22	-1%	11%[38.3 µM]	-15%	6	28µM*
CCCCC1(C)OC(=O)C(=Cc2ccc(N(CC)CC)cc2)C(=O)O1 (configuration not stated)	19	3%	-8%[38.3 µM]	-2%	-19	20µM*
Cc1nc2cc(N)ccc2n1C1CCCCC1	.	.	22%	.	.	.
COc1ccc(-c2cc(CNC(=O)CCl)on2)cc1	42	13%	10%[38.3 µM]	.	8	-6%
CCOc1ccc(CCNC(=O)C2CCC(=O)N2C2CCCCC2)cc1OCC (configuration not stated)	105	1%	-6%[38.3 µM]	-3%	2	-11%
COc1cccc(C(c2c(C)[nH]n(-c3ccccc3)c2=O)c2c(C)[nH]n(-c3ccccc3)c2=O)c1O	-26	-6%	-21%[38.3 µM]	-10%	7	-9%
CC(=O)Nc1cnc(NC(=O)c2cccc(F)c2)cc1C	?	14%	5%	.	4	-6%
